Experimental data published in ChEMBL document CHEMBL1961873, “Compounds: GSK PKIS; Assays: Nanosyn kinase panel” (2012).

Columns and labels:
[1] = system: Tyrosine-protein kinase ABL1 (Homo sapiens), P00519 [T315I]; conditions: at 1 µM
[2] = system: Tyrosine-protein kinase ABL1 (Homo sapiens), P00519 [Y253F]; conditions: at 0.1 µM
[3] = system: Tyrosine-protein kinase ABL1 (Homo sapiens), P00519 [Y253F]; conditions: at 1 µM
[4] = target: Tyrosine-protein kinase ABL1 (Homo sapiens) (UniProt P00519); conditions: at 0.1 µM
[5] = target: Tyrosine-protein kinase ABL1 (Homo sapiens) (UniProt P00519); conditions: at 1 µM
[6] = target: ALK tyrosine kinase receptor (Homo sapiens) (UniProt Q9UM73); conditions: at 0.1 µM
Chain of ALK tyrosine kinase receptor (Homo sapiens) (Q9UM73 19-1620 limits assumed): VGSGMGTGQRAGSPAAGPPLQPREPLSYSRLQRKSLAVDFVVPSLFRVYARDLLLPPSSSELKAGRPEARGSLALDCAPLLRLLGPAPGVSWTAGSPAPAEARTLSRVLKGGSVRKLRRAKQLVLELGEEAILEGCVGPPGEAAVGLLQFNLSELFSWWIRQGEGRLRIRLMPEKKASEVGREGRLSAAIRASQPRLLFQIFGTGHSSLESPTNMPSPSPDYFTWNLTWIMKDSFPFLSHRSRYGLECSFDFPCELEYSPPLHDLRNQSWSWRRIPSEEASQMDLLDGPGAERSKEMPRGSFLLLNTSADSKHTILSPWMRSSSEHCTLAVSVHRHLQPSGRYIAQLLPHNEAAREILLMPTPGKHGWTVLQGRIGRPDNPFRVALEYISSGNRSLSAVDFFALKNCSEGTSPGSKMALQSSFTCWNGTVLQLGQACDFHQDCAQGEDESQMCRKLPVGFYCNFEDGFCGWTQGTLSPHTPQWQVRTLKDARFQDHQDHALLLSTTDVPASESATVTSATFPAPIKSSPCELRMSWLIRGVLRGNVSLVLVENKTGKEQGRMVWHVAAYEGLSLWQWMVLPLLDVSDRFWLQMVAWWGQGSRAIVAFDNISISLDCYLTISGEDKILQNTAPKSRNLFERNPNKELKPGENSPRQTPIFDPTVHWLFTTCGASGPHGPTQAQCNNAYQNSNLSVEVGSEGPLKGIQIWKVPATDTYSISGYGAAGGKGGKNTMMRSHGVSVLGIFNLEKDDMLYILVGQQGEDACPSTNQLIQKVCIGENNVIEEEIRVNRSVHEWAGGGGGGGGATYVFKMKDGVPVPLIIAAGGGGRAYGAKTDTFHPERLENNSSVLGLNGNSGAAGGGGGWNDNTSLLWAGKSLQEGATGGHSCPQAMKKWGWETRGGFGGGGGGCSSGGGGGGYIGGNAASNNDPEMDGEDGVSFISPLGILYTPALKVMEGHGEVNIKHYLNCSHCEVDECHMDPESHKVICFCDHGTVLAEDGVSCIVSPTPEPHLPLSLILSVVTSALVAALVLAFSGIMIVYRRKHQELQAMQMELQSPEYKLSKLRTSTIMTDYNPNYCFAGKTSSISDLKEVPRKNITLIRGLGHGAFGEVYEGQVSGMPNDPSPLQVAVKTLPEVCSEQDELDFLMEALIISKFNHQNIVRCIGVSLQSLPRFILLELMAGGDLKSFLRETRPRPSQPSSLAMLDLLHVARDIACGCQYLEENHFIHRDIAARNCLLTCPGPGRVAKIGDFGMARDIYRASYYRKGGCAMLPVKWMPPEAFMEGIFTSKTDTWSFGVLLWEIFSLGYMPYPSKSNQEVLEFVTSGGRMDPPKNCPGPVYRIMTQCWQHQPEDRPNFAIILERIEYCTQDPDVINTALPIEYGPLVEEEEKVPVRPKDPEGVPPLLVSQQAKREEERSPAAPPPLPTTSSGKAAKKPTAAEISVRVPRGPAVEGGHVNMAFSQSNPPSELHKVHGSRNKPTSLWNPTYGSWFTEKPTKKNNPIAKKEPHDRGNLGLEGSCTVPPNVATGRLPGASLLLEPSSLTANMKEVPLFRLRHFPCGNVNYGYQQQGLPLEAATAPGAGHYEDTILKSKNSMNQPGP

[7] = target: ALK tyrosine kinase receptor (Homo sapiens) (UniProt Q9UM73); conditions: at 1 µM
[8] = target: Tyrosine-protein kinase ABL2 (Homo sapiens) (UniProt P42684); conditions: at 0.1 µM
Chain of Tyrosine-protein kinase ABL2 (Homo sapiens) (P42684 whole entry): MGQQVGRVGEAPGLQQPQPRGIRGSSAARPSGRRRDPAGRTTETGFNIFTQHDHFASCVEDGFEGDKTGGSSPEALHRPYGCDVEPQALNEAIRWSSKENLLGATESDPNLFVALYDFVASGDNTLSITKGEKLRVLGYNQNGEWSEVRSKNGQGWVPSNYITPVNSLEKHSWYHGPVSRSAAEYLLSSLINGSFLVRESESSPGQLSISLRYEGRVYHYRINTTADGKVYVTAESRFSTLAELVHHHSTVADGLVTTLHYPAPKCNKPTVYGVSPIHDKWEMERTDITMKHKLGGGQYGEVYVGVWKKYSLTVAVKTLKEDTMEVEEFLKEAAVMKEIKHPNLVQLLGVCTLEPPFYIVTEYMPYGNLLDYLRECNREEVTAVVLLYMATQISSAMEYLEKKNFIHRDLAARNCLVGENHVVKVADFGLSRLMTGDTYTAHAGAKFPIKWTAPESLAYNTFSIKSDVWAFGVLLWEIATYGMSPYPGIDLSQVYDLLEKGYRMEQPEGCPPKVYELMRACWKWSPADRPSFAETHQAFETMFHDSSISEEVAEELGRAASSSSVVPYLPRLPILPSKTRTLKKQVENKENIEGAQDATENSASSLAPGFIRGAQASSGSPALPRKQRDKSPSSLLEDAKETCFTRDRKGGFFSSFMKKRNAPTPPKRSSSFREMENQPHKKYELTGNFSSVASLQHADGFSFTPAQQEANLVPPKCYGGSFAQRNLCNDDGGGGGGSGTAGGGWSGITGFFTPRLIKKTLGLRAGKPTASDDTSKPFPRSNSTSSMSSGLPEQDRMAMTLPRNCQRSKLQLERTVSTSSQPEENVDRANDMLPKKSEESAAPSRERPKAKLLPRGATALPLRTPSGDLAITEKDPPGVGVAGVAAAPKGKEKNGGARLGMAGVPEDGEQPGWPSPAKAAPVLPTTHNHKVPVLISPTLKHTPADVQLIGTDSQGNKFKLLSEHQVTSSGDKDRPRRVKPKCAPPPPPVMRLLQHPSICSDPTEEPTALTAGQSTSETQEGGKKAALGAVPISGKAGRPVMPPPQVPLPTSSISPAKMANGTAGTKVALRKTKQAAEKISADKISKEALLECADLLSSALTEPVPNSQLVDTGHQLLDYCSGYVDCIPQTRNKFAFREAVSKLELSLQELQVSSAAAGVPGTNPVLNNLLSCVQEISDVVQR

[9] = target: Tyrosine-protein kinase ABL2 (Homo sapiens) (UniProt P42684); conditions: at 1 µM
[10] = target: Tyrosine-protein kinase receptor UFO (Homo sapiens) (UniProt P30530); conditions: at 0.1 µM
[11] = target: Tyrosine-protein kinase receptor UFO (Homo sapiens) (UniProt P30530); conditions: at 1 µM
[12] = target: Tyrosine-protein kinase Blk (Homo sapiens) (UniProt P51451); conditions: at 0.1 µM
Chain of Tyrosine-protein kinase Blk (Homo sapiens) (P51451 2-505 limits assumed): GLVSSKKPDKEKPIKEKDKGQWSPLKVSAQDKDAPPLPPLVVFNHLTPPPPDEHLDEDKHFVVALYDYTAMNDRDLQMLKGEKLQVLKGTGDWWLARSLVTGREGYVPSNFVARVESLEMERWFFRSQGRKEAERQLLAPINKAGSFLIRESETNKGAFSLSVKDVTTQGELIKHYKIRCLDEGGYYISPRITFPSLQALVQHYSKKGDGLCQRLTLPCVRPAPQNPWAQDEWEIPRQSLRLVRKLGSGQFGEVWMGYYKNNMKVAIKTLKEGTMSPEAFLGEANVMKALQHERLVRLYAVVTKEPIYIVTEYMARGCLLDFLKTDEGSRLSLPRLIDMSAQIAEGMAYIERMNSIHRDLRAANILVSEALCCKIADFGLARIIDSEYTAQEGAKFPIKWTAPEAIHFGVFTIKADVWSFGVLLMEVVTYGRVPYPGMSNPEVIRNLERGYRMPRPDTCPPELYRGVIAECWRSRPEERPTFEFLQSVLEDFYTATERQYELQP

[13] = target: Tyrosine-protein kinase Blk (Homo sapiens) (UniProt P51451); conditions: at 1 µM
[14] = target: T1, Cytoplasmic tyrosine-protein kinase BMX (Homo sapiens) (UniProt P51813); conditions: at 0.1 µM
T1 sequence (whole entry): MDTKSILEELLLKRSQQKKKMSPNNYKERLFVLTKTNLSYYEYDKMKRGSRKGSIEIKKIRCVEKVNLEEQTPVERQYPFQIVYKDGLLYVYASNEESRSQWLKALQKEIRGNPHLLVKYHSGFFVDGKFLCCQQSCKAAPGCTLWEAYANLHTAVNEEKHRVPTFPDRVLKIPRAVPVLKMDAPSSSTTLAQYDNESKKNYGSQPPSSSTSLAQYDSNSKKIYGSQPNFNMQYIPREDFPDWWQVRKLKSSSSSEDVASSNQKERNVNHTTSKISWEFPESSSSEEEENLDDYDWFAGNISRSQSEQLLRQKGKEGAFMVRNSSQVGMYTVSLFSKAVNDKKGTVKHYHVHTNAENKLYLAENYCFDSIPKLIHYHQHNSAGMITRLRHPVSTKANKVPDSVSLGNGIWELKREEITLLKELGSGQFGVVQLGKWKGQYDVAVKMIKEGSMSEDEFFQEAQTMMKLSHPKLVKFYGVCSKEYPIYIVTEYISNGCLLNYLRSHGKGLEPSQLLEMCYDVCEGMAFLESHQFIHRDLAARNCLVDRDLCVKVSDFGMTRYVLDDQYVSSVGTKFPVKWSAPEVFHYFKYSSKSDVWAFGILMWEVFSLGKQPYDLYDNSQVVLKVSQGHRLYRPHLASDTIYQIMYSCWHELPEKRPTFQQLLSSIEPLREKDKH

[15] = target: T1, Cytoplasmic tyrosine-protein kinase BMX (Homo sapiens); conditions: at 1 µM
[16] = target: Protein-tyrosine kinase 6 (Homo sapiens) (UniProt Q13882); conditions: at 0.1 µM
Chain of Protein-tyrosine kinase 6 (Homo sapiens) (Q13882 whole entry, looked up): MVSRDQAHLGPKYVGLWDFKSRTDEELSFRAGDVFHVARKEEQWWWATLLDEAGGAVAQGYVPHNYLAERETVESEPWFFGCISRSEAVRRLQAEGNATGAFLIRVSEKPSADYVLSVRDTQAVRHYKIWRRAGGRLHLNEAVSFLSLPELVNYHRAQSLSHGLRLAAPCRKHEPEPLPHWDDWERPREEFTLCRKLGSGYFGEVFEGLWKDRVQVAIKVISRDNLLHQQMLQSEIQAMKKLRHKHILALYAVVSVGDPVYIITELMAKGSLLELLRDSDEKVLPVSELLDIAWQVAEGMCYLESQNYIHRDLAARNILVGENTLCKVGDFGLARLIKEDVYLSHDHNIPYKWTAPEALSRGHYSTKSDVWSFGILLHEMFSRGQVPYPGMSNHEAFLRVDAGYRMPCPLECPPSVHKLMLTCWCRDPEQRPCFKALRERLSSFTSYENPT

[17] = target: Protein-tyrosine kinase 6 (Homo sapiens) (UniProt Q13882); conditions: at 1 µM
[18] = target: Tyrosine-protein kinase BTK (Homo sapiens) (UniProt Q06187); conditions: at 0.1 µM
Chain of Tyrosine-protein kinase BTK (Homo sapiens) (Q06187 whole entry): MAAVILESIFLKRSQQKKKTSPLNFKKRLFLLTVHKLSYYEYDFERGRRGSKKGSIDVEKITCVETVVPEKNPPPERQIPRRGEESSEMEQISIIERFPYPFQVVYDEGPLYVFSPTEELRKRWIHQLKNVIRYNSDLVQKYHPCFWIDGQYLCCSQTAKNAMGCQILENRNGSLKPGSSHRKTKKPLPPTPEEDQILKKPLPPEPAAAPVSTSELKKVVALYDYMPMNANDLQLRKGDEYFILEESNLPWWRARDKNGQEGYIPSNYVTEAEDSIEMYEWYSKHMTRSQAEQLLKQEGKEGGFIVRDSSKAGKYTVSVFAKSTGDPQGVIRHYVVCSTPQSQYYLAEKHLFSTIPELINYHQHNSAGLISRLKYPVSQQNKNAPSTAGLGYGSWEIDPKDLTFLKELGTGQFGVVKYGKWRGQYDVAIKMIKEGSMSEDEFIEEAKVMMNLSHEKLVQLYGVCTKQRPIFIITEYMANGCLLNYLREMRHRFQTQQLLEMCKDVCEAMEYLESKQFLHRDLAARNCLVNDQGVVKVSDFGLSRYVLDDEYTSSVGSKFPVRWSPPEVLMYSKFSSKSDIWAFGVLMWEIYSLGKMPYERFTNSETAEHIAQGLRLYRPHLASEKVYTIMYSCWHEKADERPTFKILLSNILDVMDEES

[19] = target: Tyrosine-protein kinase BTK (Homo sapiens) (UniProt Q06187); conditions: at 1 µM
[20] = target: Tyrosine-protein kinase CSK (Homo sapiens) (UniProt P41240); conditions: at 0.1 µM;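 also: value given is the averaged percent inhibition of CSK kinase activity, from the GSK PKIS kinase inhibitor set screening panel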
Chain of Tyrosine-protein kinase CSK (Homo sapiens) (P41240 2-450 limits assumed): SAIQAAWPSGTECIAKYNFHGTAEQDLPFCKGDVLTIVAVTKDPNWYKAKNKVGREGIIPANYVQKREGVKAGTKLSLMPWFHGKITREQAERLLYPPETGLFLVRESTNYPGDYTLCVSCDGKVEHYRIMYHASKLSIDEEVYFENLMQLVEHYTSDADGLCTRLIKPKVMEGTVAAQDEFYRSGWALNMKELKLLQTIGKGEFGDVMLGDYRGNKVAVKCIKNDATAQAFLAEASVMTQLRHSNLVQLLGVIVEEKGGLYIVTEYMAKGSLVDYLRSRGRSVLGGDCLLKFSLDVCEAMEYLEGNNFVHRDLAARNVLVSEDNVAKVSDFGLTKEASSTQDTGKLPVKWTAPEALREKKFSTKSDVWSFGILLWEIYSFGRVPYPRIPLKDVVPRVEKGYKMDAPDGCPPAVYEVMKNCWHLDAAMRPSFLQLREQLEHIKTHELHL

Structure (SMILES)	inhibition [1]	inhibition [2]	inhibition [3]	inhibition [4]	inhibition [5]	inhibition [6]	inhibition [7]	inhibition [8]	inhibition [9]	inhibition [10]	inhibition [11]	inhibition [12]	inhibition [13]	inhibition [14]	inhibition [15]	inhibition [16]	inhibition [17]	inhibition [18]	inhibition [19]	inhibition [20]
NC(=O)Cc1ccccc1Oc1nccc(-c2c(-c3ccc(F)cc3)ncn2C2CCNCC2)n1	-0.82%	1.75%	1.1%	2.7%	5.08%	4.05%	8.13%	2.21%	2.93%	-5.91%	1.68%	1.46%	2.66%	7.68%	3.56%	2.9%	1.21%	1.29%	0.76%	0.51%
CCN(CC)Cc1ccc(Nc2nccc(-c3cnn4ncccc34)n2)cc1	47.4%	8.38%	39.5%	6.1%	29.5%	2.57%	24.4%	1.47%	22.2%	-3.64%	16.3%	-0.3%	1.7%	2.63%	10.8%	3.93%	15.7%	-3.74%	-0.83%	1.79%
O=C(Nc1ccc(Oc2ccc3[nH]c(NC(=O)c4ccccc4)nc3c2)cc1)Nc1cc(C(F)(F)F)ccc1F	83%	10.8%	51.8%	16.2%	62.3%	3.09%	6.42%	25.1%	65.9%	-3.01%	19.2%	2.56%	4.59%	1.13%	2.54%	3.52%	8.39%	0.7%	3.03%	2.64%
COc1ccc2ncn(-c3cc(O[C@H](C)c4ccccc4Cl)c(C(N)=O)s3)c2c1	3.67%	2.13%	4.15%	-0.74%	0.5%	-1.6%	0.59%	-1.99%	-0.05%	-9.61%	-8.67%	-1.08%	-2.12%	3.14%	4.61%	-0.06%	4.71%	-4.3%	-3.34%	4.64%
NC(=O)c1cc(-c2ccncc2)cc(-c2ccccc2)c1N	3.04%	8.23%	40.8%	7.61%	40.2%	3.8%	5.19%	6.19%	54.2%	-7.51%	-6.8%	3.86%	17.5%	11.8%	49.6%	5.89%	36.9%	1.6%	11.8%	5.98%
COc1cccc(/C=N/Nc2ncnc3c2cnn3-c2cccc(OC)c2)c1	10.4%	11.1%	49.7%	6.38%	27.4%	1.22%	2.63%	2.78%	15.2%	-6.24%	-4.88%	1.56%	4.98%	2.16%	5.64%	2.5%	5.61%	-0.27%	-1.35%	2.79%
CCc1cccc(CC)c1/C=C/c1cncc(C(=O)NC)c1	4.76%	5.29%	22.2%	8.06%	45.9%	2.66%	4.03%	5.58%	12.9%	-2.3%	-1.28%	2.14%	4.46%	0.51%	4.87%	2.78%	3.98%	2.48%	2.98%	1.29%
N#Cc1ccc(Oc2nccc(-c3c(-c4ccc(F)cc4)ncn3C3CCNCC3)n2)cc1	5.17%	2.11%	5.93%	3.72%	5.42%	3.58%	5.33%	1.9%	6.94%	-5.46%	-3.22%	2.21%	3.73%	3.25%	4.26%	4.1%	4.81%	-1.09%	0.54%	0.79%
CCS(=O)(=O)c1ccc(OC)c(Nc2ncc(-c3ccccc3Cl)o2)c1	11.7%	5.95%	33.3%	2.99%	29.3%	0.79%	5.19%	4.89%	24.5%	-0.86%	1.78%	2.51%	15.7%	-1.76%	3.11%	-0.35%	5.66%	2.72%	2.31%	1.15%
C/C(Nc1ccc(S(N)(=O)=O)cc1)=C1/C(=O)Nc2ccccc21	12.2%	-0.47%	12.8%	1.79%	11.7%	-1.33%	14.2%	-0.23%	10.1%	0.11%	10.5%	-0.72%	12%	-4.07%	-0.17%	-2.78%	-1.43%	-2.32%	-1.09%	-5.47%
Fc1ccc(-c2ncn(C3CCNCC3)c2-c2ccnc(Oc3ccc(Oc4ccccc4)cc3)n2)cc1	1.98%	1.99%	2.86%	3.87%	2.97%	4.84%	4.48%	2.96%	3.58%	-7.4%	-7.71%	3.8%	3.79%	3.11%	6.45%	1.09%	1.93%	-2.01%	0.33%	0.47%
C#Cc1cccc(Nc2ncnc3ccc(OCCCCNCCS(C)(=O)=O)cc23)c1	19.4%	8.28%	24.9%	8.05%	26.8%	3.38%	31.9%	5.87%	14.8%	-8.14%	-7.98%	2.28%	3.96%	3.24%	5.57%	6.2%	10.2%	-3.76%	1.2%	3.24%
COc1cccc(-n2cnc3c(N/N=C/c4ccncc4)ncnc32)c1	28.5%	44.6%	85.3%	29%	72.2%	-1.9%	-4.64%	12.7%	59.5%	3.99%	-2.08%	-0.3%	15.8%	-0.75%	16.1%	0.43%	15.2%	-2.61%	-2.79%	1.91%
COc1ccc(C2=C(N3CCc4ccccc43)C(=O)NC2=O)cc1	6.11%	5.42%	3.01%	5.83%	9.91%	1.29%	5.62%	6.76%	12.3%	-5.65%	-4.91%	3.71%	2.94%	-1.14%	5.15%	6%	5.72%	1.91%	0.84%	7.99%
NS(=O)(=O)c1ccc(N/N=C2\C(=O)Nc3ccc(C(=O)NCCCn4ccnc4)cc32)cc1	14.2%	5.66%	15.5%	2.77%	13.3%	3.7%	11.1%	4.28%	9.85%	-2.66%	3.27%	2.75%	12.2%	10.2%	8.26%	4.87%	6.65%	-1.04%	0.06%	2.76%
COc1cc(N2CCN(C(C)C)CC2)ccc1Nc1nc(Nc2ccc(F)cc2C(=O)NC[C@@H](O)CO)c2cc[nH]c2n1	6.94%	4.03%	6.49%	-1.73%	0.53%	82.6%	69.5%	-1.39%	1.38%	-4.74%	7.75%	-1.34%	0.03%	3.82%	4.34%	4.82%	7.68%	-2.66%	-4.6%	5.74%
O=C(NCC1CC1)c1ccc(-c2cccc(C(=O)NC3CC3)c2)cc1	1.69%	2.82%	3.7%	3.84%	8.82%	1.84%	3.12%	3.93%	5.95%	-3.58%	-0.85%	1.41%	3.43%	-3.65%	3.29%	0.45%	3.3%	1.12%	1.69%	1.29%
COc1ccc(-c2ccc3c(NC(=O)C4CC4)n[nH]c3n2)cc1	21.2%	2.3%	9.63%	2.39%	19.3%	1.28%	1.76%	2.81%	8.05%	-1.95%	-2.35%	1.52%	2.8%	3.4%	2.59%	0.93%	2.88%	0.22%	-0.23%	0.42%
c1ccc(-c2n[nH]cc2-c2ccnc(-c3ccc(OCCN4CCOCC4)cc3)c2)nc1	1.83%	13.5%	57.1%	18.2%	70%	-2.58%	3.94%	5.43%	34.1%	8.29%	10.8%	1.62%	1.61%	2.19%	0.44%	-5.63%	-2.62%	0.21%	6.66%	-3.84%
CS(=O)(=O)CCNCc1cc(-c2cc3c(Nc4ccc(OCc5cccc(F)c5)c(Cl)c4)ncnc3s2)cs1	4.55%	2.36%	4.31%	3.45%	6.21%	2.96%	4.5%	2.95%	6.38%	-7.56%	-6.81%	2.61%	5.05%	3.9%	7.31%	1.27%	5.98%	-1.08%	0.76%	1.58%
Cc1ccc(C(=O)NC(C)C)cc1-c1ccc(C(=O)NCC2CC2)cc1	0.58%	-2.81%	-0.96%	0.14%	1.26%	-4.4%	-3.45%	-2.09%	-0.41%	2.35%	4.77%	-1.25%	-1.6%	-4.33%	-4.09%	-3.3%	-4.09%	-0.46%	-1.32%	-7.18%
CN1CCN(CCCNc2nc3ccc(Oc4ccc(NC(=O)Nc5cc(C(F)(F)F)ccc5F)cc4)cc3[nH]2)CC1	32%	4.8%	10.8%	-0.51%	13.6%	-3.93%	0.57%	-0.15%	15.4%	0.85%	27.5%	-2.37%	-2.3%	-1.87%	2.63%	-0.99%	1.35%	-3.09%	1.43%	-0.95%
NC(=O)c1cc(-c2ccc(F)cc2)cc(-c2ccncc2)c1N	4.82%	4.33%	5.14%	2.42%	6.04%	1.8%	4.91%	1.26%	5.07%	-7.77%	-4.61%	2.33%	4.55%	7.08%	7.6%	3.05%	5.71%	0.21%	-0.9%	0.77%
CN(C)c1ccc2c(c1)/C(=C/Nc1ccc(S(N)(=O)=O)cc1)C(=O)N2	18.4%	4.7%	18.7%	2.76%	21.3%	1.86%	8.32%	2.83%	4.52%	0.79%	14.8%	2.29%	33.2%	-8.96%	1.7%	0.1%	2.14%	-1.88%	-0.24%	2.3%
O=C(Nc1n[nH]c2cc(-c3ccccc3)ccc12)C1CC1	82.8%	22.3%	68%	13.5%	63.8%	3.37%	4.86%	6.15%	31.2%	-8.55%	-6.73%	1.88%	6.79%	4.11%	4.88%	2.71%	6.62%	1.13%	2.12%	2.97%
O=C1Nc2ccc(I)cc2C1=Cc1cc(Br)c(O)c(Br)c1	2.95%	1.68%	5.83%	5.59%	6.33%	3.04%	4.7%	4.07%	6.48%	-5.83%	-7.49%	1.48%	3.74%	2.64%	7.27%	3.26%	6.68%	-1.22%	-0.86%	-2.19%
